Shown are actives, neighbours in structure and some others; about 3.8% of the full set was active somewhere.
697 NFkB inh – inhibitors of the PMA/ionomycin-induced NF-kB reporter in 697 B cells; 697 B-cell NF-kB luciferase reporter, 16 h; inhibition, % at 4 µM; hit rate 0.33% among 330,000; AID 435022; in the data active = inhibition above about 35%
Jurkat NFkB inh – lowers PMA/ionomycin-induced NF-kB signal in Jurkat cells; PMA/ionomycin-induced NF-kB luciferase reporter, luminescence; hit rate 0.53% among 330,000; inhibition, % at 4 µM; AID 435003; in the data active = inhibition above about 50%
A1 inh – inhibitors of the anti-apoptotic protein A1, read as caspase activation; MEF A1-2A-BIM cells, Caspase-Glo 3/7 luminescence, 3 h; percent of clofoctol response, vehicle zero; caspase activation, % (concentration not given with the values); hit rate 0.066% among 330,000;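 active = over half of replicate activation scores above 10%, or exactly half above 10 with the replicate mean above 10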
Mdm2 MdmX PPI – disrupts the human Mdm2-MdmX interaction; SaOS-2 split-luciferase Mdm2/MdmX complementation, luminescence; inhibition, % at 8 µM; hit rate 3% among 330,000; AID 485346;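 active = inhibition of at least 50% at 8 µM in the primary screen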
Beta apoptosis – beta cell apoptosis inhibition | INS-1E cytokine-induced death, ATP luminescence, 48 h; percent of positive-control rescue, neutral wells zero | protection from apoptosis, % (test concentration not listed) | hit rate 0.8% among 300,000 | AID 435005;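 active = Every replicate reaches about 75%, or at least half do and their mean reaches it too, limit read from the data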;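 also: 0% = cytokine-treated negative control wells and 100% = positive control rescue; higher means more ATP so stronger rescue from cytokine killing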
NTR1 ag – NTR1 (human) agonism; NTR1-U2OS beta-arrestin-GFP spot imaging, agonist mode; activation, % at 20 µM; hit rate 0.17% among 330,000; AID 493036;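 active = activation at or above 40% of the spot to cytoplasm intensity ratio, with at least 20 cells analyzed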;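 also: 0% = DMSO without peptide and 100% = 100 nM NTR1 peptide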
Target sequence (P30989 whole entry, looked up): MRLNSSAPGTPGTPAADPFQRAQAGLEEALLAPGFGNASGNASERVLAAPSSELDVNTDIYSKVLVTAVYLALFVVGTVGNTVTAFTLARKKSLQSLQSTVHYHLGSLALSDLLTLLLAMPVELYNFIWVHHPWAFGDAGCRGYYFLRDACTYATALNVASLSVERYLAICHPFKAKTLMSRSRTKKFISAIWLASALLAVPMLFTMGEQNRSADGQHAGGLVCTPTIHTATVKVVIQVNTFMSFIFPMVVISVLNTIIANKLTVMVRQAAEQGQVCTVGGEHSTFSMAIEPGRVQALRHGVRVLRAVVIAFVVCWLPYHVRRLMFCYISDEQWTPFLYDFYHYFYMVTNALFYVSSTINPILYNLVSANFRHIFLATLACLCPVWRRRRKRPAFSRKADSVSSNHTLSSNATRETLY
Mdm2-MdmX conf – human Mdm2/MdmX binding inhibition, confirmed; hit rate 55% among 10,000; AID 489028; shares compounds with Mdm2 MdmX PPI; inhibition, % at 8 µM; luminescent assay; in the data active = inhibition above about 40%
FLuc counter – full-length luciferase inhibition in Mdm2/MdmX counter-screen. shares compounds with Mdm2 MdmX PPI. SaOS-2 full-length luciferase counterscreen, luminescence. inhibition, % at 8 µM. hit rate 77% among 6,200. AID 504607;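 active = mean inhibition at 8 µM reaching about 37%, which flags the compound as non-specific, limit read from the data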;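 also: p53-null SaOS-2 cells with luciferase driven by a doxycycline-inducible promoter; compound on cells about two nights before reading with doxycycline added after day one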
* = called active by the depositor; x = no result given.

SMILES	697 NFkB inh	Jurkat NFkB inh	A1 inh	Mdm2 MdmX PPI	Beta apoptosis	NTR1 ag	Mdm2-MdmX conf	FLuc counter
COc1ccc(OC)c(S(=O)(=O)Nc2cc3c(cc2N2CCCC2)n(C)c(=O)c(=O)n3C)c1	13	2	0	35	-14	0	x	x
CCOC(=O)c1c(C)oc2c1c(C(c1cccnc1)N1CCOCC1)c(O)c1ccccc12 (centres undefined)	-52	-70	0	76*	-21	32	-232	x
CN(C)/C=N/c1[nH]ncc1C#N	4	0	1	8	-3	1	x	x
CC(=O)c1c(C)[nH]c(C(=O)NC2CCSc3ccccc32)c1C (centres undefined)	-9	8	-1	56*	3	0	33	x
O=C(CCl)c1ccc2c(c1)CCN2C(=O)C1CCCCC1	13	13	0	97*	-8	27	53*	79*
Cc1ccc(-n2c(O)c(/C=N/Nc3ccc(S(=O)(=O)N4CCOCC4)cc3[N+](=O)[O-])c3ccccc3c2=O)c(C)c1	12	12	0	55*	30	7	26	x
O=C(CSc1nnnn1-c1ccc(F)cc1)Nc1ccccc1F	-1	-14	1	27	-12	0	x	x
CN1/C(=C\C=N\NC(=O)c2cccnc2)C(C)(C)c2ccccc21	4	7	-1	12	37	0	x	x
CCOc1ccsc1C(=O)NNC(=O)c1ccco1	5	12	0	13	0	0	x	x
Cc1[nH]c2ccc(C(=O)OCC(=O)NC3(C#N)CCCCC3)cc2c1C	-29	-2	-1	-10	1	0	x	x
Cc1cc(C)c2nc(Nc3nc(-c4ccccc4)cc(=O)[nH]3)nc(C)c2c1	5	3	0	71*	8	8	23	x
O=C(/C=C/c1ccco1)Nc1ccc(Oc2ccc(Cl)cc2)cc1	-134	34	-1	55*	25	1	60*	40*
Cc1cc(C)c2nc(N3CCN(C)CC3)c(C#N)cc2c1	-3	7	1	16	-6	-1	x	x
CC(O)/C=C/c1ccc2ccccc2n1 (centres undefined)	12	-8	0	60*	-11	0	22	x
Cc1ccc(NC(=O)CSc2ccc(-c3ccccn3)nn2)cc1	22	0	0	55*	0	1	41*	79*
CCC1(c2ccc(OC)cc2)NC(=O)N(CC(=O)N2CCc3ccccc32)C1=O (centres undefined)	8	22	x	34	x	0	x	x
CSc1ncc(Cl)c(C(=O)Nc2ccc(S(=O)(=O)Nc3nccc(C)n3)cc2)n1	15	2	1	10	-9	-1	x	x
CC1CCN(c2nc(CN3CCCCC3)nc3scc(-c4ccccc4)c23)CC1	-32	-1	0	57*	36	11	20	x
COC1=C(Nc2ccc(C)cc2)C(=O)c2ccccc2C1=O	-31	-42	0	-8	11	-1	x	x
Cn1nnnc1Sc1ncnc2scc(-c3cccc(Br)c3)c12	-54	13	0	96*	-13	13	100*	49*
COCCN(C(=O)COC(=O)/C=C/c1nc2ccccc2s1)c1c(N)n(Cc2ccccc2)c(=O)[nH]c1=O	-9	-5	-1	64*	-19	0	39	x
COC(=O)[C@]1(Cc2ccccc2)N[C@H](c2ccc(SC3CCCCC3)c(OC)c2)[C@@H]2C(=O)N(C)C(=O)[C@@H]21	-5	7	0	15	-3	3	x	x
COc1ccccc1NS(=O)(=O)c1cccc(NC(=O)Nc2cccc(Cl)c2)c1	4	-10	-1	55*	21	31	49*	46*
C=C1CCc2c([nH]c3ccc(OCC(C)C)cc23)C1=O	1	-14	5	98*	139*	39	32	x
COc1ccc(OC)c(N(CC(=O)Nc2cccc3ccccc23)S(C)(=O)=O)c1	12	-2	0	22	-7	1	x	x
SMILES	697 NFkB inh	Jurkat NFkB inh	A1 inh	Mdm2 MdmX PPI	Beta apoptosis	NTR1 ag	Mdm2-MdmX conf	FLuc counter
O=C(NCCOc1ccccc1)c1cccc2c1C(=O)c1ccc(Cl)cc1S2(=O)=O	11	-4	0	16	-7	8	x	x
COc1cc2[nH]c3c(N4CCN(c5ccc(Cl)cc5)CC4)ncnc3c2cc1OC	23	-9	0	53*	29	9	31	x
COc1ccc(NC(=O)c2cnc(SC)n2-c2ccc(F)cc2)c(OC)c1	-20	-3	0	-2	5	1	x	x
COc1cc(/C=N/NC(=O)c2ccccc2O)ccc1OCC(=O)Nc1ccccc1	13	-48	0	-29	5	3	x	x
N=c1c2c(n(Cc3ccc([N+](=O)[O-])cc3)c3c1CCC3)CCCC2	-23	-4	0	9	4	-1	x	x
N#Cc1c(C(F)(F)F)cc(-c2ccccc2)nc1SCC(=O)Nc1sc2c(c1C#N)CCC2	-11	8	1	72*	-4	-7	64*	55*
CC(C)(C)C(=O)NC(=S)NNC(=O)c1sc2ccccc2c1Cl	-92	25	1	74*	67	-3	52*	37*
Cc1ccc(C(=O)N[C@@H](C)CN2C3=NC[C@H](C(C)C)N3C[C@H]2Cc2ccc(O)cc2)cc1Br	16	4	-1	7	7	-2	x	x
CCCCn1c(O)c(N=NC(=O)c2ccncc2)c2cc(Br)ccc21	-16	-9	0	64*	10	-1	40*	63*
O=c1[nH]c2ccccc2c2oc(CCl)nc12	-9	9	1	78*	-5	4	52*	54*
CCN1CCN(c2ccc(S(=O)(=O)N3CCCCC3)cc2NC(=O)/C=C/c2cccc(OC)c2OC)CC1	-9	-1	0	75*	-2	12	50*	77*
O=C(CSc1nc2ccccc2o1)NC1CCS(=O)(=O)C1 (centres undefined)	10	5	1	-12	-6	0	x	x
O=C(Oc1c(-c2ccccc2)c(=O)n2c3c(cccc13)CC2)c1ccc(F)cc1	-17	-13	0	54*	-2	18	17	x
COc1c(C(=O)Nc2ccccc2N2CCOCC2)cc2ccccc2c1Br	8	3	-2	50*	5	1	14	x
COc1ccccc1CNCC(O)(c1ccc(F)cc1)c1ccc(F)cc1	-7	10	1	16	14	6	x	x
CCOC(=O)CSc1nc2ccc(NC(C)=O)cc2s1	14	-3	0	-10	-6	0	x	x
O=C(Nc1ccc(Cl)cc1)Nc1ccc(N2CCCC2)c(S(=O)(=O)Nc2ccccc2Cl)c1	-37	-12	1	96*	87*	22	90*	24
CCOC(=O)c1cc(-c2ccccc2)sc1NC(=O)CN1C(=O)c2ccccc2C1=O	18	-4	-1	-2	-1	2	x	x
COc1ccc(Cl)cc1NC(=O)c1nnn(CC(=O)Nc2ccc(OC)c(OC)c2)c1N	3	0	0	69*	-4	0	40	32

Screening results deposited in PubChem BioAssay by several laboratories.
